# Reference: PubChem BioAssay (Tox21)
# Records with an inconclusive call do not appear. Unmarked numbers belong to inactive results. Calls of active or inactive are those of the source. The call rests on the fitted dose curve.
# Target: Acetylcholinesterase (Homo sapiens) (UniProt P22303)
# Assay: Acetylcholinesterase (AChE) small molecule antagonists: colormetric cell-based qHTS assay (AID 1347395); further: nearly all actives have a fitted effect of over 30% in size
# Details: SH-SY5Y cells AChE activity, colorimetric (Ellman); series mostly up to 115 µM; activity, negative = inhibition: at the top concentration
# From the text: National Center for Advancing Translational Sciences [NCATS]
# Division of Preclinical Innovation [DPI]
# U.S. Environmental Protection Agency [EPA]
# National Institutes of Environmental Health Sciences [NIEHS]
# National Toxicology Program [NTP]
# U.S. Food and Drug Administration [FDA]
# Acetylcholinesterase (AChE) is the primary cholinesterase in the body that hydrolyzes a key neurotransmitter, acetylcholine. Inhibition of AChE activity can lead to neurotoxicity. The known inhibitors include organophosphorous pesticides (OP), chemical warfare agents, drugs, and various phytochemicals.
# A homogenous cell-based assay using the Amplite Colormetric acetylcholinesterase assay kit (AAT Bioquest, Sunnyvale, CA) was used to evaluate the chemicals in the Tox21 10K library that inhibit AChE activity. The assay uses 5, 5-dithiobis-(2-nitrobenzoic acid) (DTNB) to quantify the thiocholine produced from the hydrolysis of acetylthiocholine by AChE from the SH-SY5Y cells.
# Tox21 Assay Protocol Summary:
# For the cell-based AChE assay, 2,000 SH-SY5Y cells in 4 uL/well were dispensed into black, clear-bottom 1536-well plates using a Multidrop Combi dispenser (Thermo Scientific, MA). The assay plates were incubated overnight at 37 C to allow cells to attach to the wells, followed by the transfer of 23 nL of compound or DMSO (vehicle control) by a Pintool Station (Wako Automation, CA). The plates were incubated for 30 min at 37 C and 5% CO2, followed by the addition of 4 uL of detection cocktail solution (DTNB, acetylthiocholine) into each well using a Flying Reagent Dispenser (Beckman Coulter, CA) and then 90 min incubation at 37 C.
# On the % scale 0 is the no-effect control and ±100 the full control effect; potency means the concentration at half of the fitted maximal effect.
# Sequence of Acetylcholinesterase (Homo sapiens) (P22303 whole entry, looked up): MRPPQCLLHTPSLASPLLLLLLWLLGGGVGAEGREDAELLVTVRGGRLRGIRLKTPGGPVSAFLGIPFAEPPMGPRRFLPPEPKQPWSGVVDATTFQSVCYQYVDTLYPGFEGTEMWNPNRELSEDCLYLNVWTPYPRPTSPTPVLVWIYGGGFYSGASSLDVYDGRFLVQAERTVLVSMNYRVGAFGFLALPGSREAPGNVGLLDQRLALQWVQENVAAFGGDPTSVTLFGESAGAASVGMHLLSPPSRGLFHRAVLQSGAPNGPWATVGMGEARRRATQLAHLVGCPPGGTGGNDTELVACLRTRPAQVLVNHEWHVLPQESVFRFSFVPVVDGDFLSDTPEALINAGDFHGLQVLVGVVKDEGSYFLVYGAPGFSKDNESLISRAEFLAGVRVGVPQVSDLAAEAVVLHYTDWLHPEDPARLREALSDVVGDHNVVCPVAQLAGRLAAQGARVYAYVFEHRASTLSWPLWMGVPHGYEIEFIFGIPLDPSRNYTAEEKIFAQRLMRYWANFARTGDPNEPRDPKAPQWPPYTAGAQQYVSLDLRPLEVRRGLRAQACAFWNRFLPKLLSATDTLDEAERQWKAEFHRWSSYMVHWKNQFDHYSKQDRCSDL
Structure (SMILES),"activity, negative = inhibition",Potency
CC(=O)NC(=O)c1ccccc1O,-0.0102% [at 52.9 µM],–
N#CSCSc1nc2ccccc2s1,-2.95%,–
CCCCCCOC(=O)CCCCC(=O)OCCCCCC,2.1%,–
COc1cc(OC)nc(NC(=O)NS(=O)(=O)Nc2ccccc2C(=O)N(C)C)n1,0.39%,–
COc1ccccc1N=Nc1c(S(=O)(=O)O)cc2cc(S(=O)(=O)O)cc(NC(C)=O)c2c1O,0.526%,–
CC(C)CCCCCCOC(=O)CCCCC(=O)OCCCCCCC(C)C,-1.72%,–
CC(C)CCOCc1ccccc1,-0.802%,–
[Cl][Eu]([Cl])[Cl],2.86%,–
N#CSc1ccc(N)c([N+](=O)[O-])c1,1.45%,–
CC(=O)O[C@@H]1CC2CCC1(C)C2(C)C (stereo not given in full),-2.71%,–
Cc1cccc(Br)c1,0.102%,–
Nc1nc2ccccc2n1Cc1ccc(F)cc1,-12.4% [at 52.9 µM],–
CCC(C)C1CCCCC1=O (stereo not given),1.05%,–
SC1CCCCC1,0.0659%,–
Nc1cc(C(=O)O)ccc1Cl,1.58%,–
C=C1CC[C@H]2O[C@]2(C)CC[C@@H]2[C@@H]1CC2(C)C,-1.1%,–
CC(C)(C)c1csc(-c2cc3cc(OCc4ccccc4CC(=O)O)ccc3o2)n1,-4.24%,–
CC(=O)c1ccc2c(c1)N(CCCN1CCC(CCO)CC1)c1ccccc1S2,–,38.9 µM (active)
Cc1ccc2c(c1)CCCN2,-0.91%,–
Cc1cc(OI)c(C(C)C)cc1-c1cc(C(C)C)c(OI)cc1C,0.0769% [at 52.9 µM],–

Structure (SMILES),"activity, negative = inhibition",Potency
Cc1cncc(C)c1,1.78%,–
CC(CSC(=O)c1ccccc1)C(=O)N1C[C@@H](Sc2ccccc2)C[C@H]1C(=O)O (stereo not given in full),0.861% [at 23.6 µM],–
CC(C)(Cc1c[nH]c2ccccc12)NCC(O)COc1ccccc1C#N (stereo not given),-4.96% [at 52.9 µM],–
COc1cccc(Br)c1,2.63%,–
CC1(C)CCC(C)(C)c2cc(C(=O)Nc3ccc(C(=O)O)cc3)ccc21,0.651%,–
CCN1CCN(c2cc3c(cc2F)c(=O)c(C(=O)O)cn3C2CC2)CC1,0.656% [at 52.9 µM],–
CC(=O)c1ccc2c(c1)[C@H](NC(=O)c1ccc(F)cc1)[C@@H](O)C(C)(C)O2,-1.68%,–
CCCCCCOC(=O)C(C)CC (stereo not given),0.701%,–
CC(C)NCCCC1(C(N)=O)c2ccccc2-c2ccccc21,-0.0122% [at 52.9 µM],–
Nc1cc(C(Cl)=C(Cl)Cl)c(S(N)(=O)=O)cc1S(N)(=O)=O,-1.01% [at 52.9 µM],–
Cc1ccc(Nc2ccc(O)c3c2C(=O)c2ccccc2C3=O)cc1,0%,–
Cc1cc(C)c(C=O)c(C)c1,-0.837%,–
CCCCCCOc1ccccc1C(N)=O,-0.0717% [at 52.9 µM],–
CC(=O)OC1CCCCC1C(C)(C)C (stereo not given),-2.9%,–
COc1cc2c(Nc3ccc(Br)cc3F)ncnc2cc1OCC1CCN(C)CC1,1.65% [at 52.9 µM],–
CCCCCCCC/C=C\CCCCCCCCCCCC(=O)O,-0.451%,–
O=C1OC(=O)c2cc(Oc3ccc4c(c3)C(=O)OC4=O)ccc21,-0.0064%,–
Cc1ccnc(N)c1,4.19%,–
CC(=O)Oc1cc2c(s1)CCN(C(C(=O)C1CC1)c1ccccc1F)C2 (stereo not given),-14% [at 52.9 µM],–
CC(C)=CCC/C(C)=C/CC/C(C)=C/CCC(=O)OC/C=C(\C)CCC=C(C)C,0.0461% [at 52.9 µM],–
